From PMC12136788
Numbering of substitutions follows the chain as printed. Over roughly 24,000 sequences, “enrichment r” has its median near 0.99; the highest 2% begin near 3.7. This is one part of a sample in which the highest values are shown more often than they occur.

T1: UNK ZnF1-3 (human, UniProt Q9C0B0 31-174)
T1 sequence: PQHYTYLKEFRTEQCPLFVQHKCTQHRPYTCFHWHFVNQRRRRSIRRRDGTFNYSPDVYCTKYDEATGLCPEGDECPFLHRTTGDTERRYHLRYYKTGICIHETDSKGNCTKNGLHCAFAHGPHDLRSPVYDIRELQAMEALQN

B1: chr16:45382771:45382772:-_ENSMUSG00000022661_ENSMUST00000163230|mus_mus|mus_mus_mus_hu_True|8_38 (ssRNA)
RNA: GGGAGUUCUACAGUCCGACGAUCCUGGGUCAUGUUAUAAGACAAAUGGACAGGGAGGGCAUGCUUCUCAAAAAAUGUGAGCUAUUGUCUAAGACUAACAAUAUUGCUCUAGCUAUAAAAAUAAGUUUUAAAUGGACGUUAAGACAACAGAGGAUUGAGCAUCA
B2: chr16:45382771:45382772:-_ENSMUSG00000022661_ENSMUST00000163230|mus_mus|mus_mus_mus_hu_True|8_48 (ssRNA)
RNA: B1 RNA with U87A, G105U, C106A
B3: chr16:45382771:45382772:-_ENSMUSG00000022661_ENSMUST00000163230|mus_mus|mus_mus_mus_hu_True|8_8 (ssRNA)
RNA: B1 RNA with G105U, C106A
B4: chr16:45382771:45382772:-_ENSMUSG00000022661_ENSMUST00000163230|mus_mus|mus_mus_mus_hu_True|8_108 (ssRNA)
RNA: B1 RNA with G27A, C30G, A31U, G33A, A36G, G105U, C106A
B5: chr14:62207507:62207508:+_ENSG00000100644_ENST00000337138|hu_mus|FALSE|FALSE (ssRNA)
RNA: GGGAGUUCUACAGUCCGACGAUCUGACAACUGAUCAAAGGAACGUAACUGGAAAUCAUCAUCCAUUGGGAUAUAGGGAGCCAGCAUCUCCAAAUCUAAAUCAGUGUCCUGAGUUGAAAAUGGAUUCUUUGCCUCUGUGUCUUCCAACAGAGGAUUGAGCAUCA
B6: chr9:95013113:95013114:-_ENSG00000196305_ENST00000443024|hu_hu|hu_hu_hu_mus_False|28_58 (ssRNA)
RNA: GGGAGUUCUACAGUCCGACGAUCCUCAGUCAGAAAGGGCGUGUAAGGGGCCAUCAGUCUGCACAGAGAAAGCAGGACACUAAACAAUGUCUCCAGAGCCAUGACACAAUCCUCCAUCCCACUCUCACCCUUUAACCUCCUCCUCAACAGAGGAUUGAGCAUCA
B7: chr9:14812383:14812384:-_ENSMUSG00000031934_ENSMUST00000164273|mus_mus|FALSE|FALSE (ssRNA)
RNA: GGGAGUUCUACAGUCCGACGAUCAUAGCUCAAGUAGAUACAUGCCAACAGUAUAACCACAAAUGUCACCAGCCGGCAGCUAAUGUAUUUCAUGAUUAAAUGACUAGAGUUCUUUUUUGUCUUCAAGUACUGCUCCACGAUUGGCAACAGAGGAUUGAGCAUCA
B8: chr5:128448638:128448639:+_ENSG00000066583_ENST00000173527|hu_mus|hu_hu_hu_mus_False|48_58 (ssRNA)
RNA: GGGAGUUCUACAGUCCGACGAUCGGCACUCGCCUUAAUUAGGUUCUGAAUUUCCUUGAACUUCGGGUGGUCUUUGUCAGCUACCAGCUGAAGCAGAACAGCCUCACUAGUGGUCACGAUGAUCCCAGUGCGGGCAAGACGCUCCAACAGAGGAUUGAGCAUCA
B9: chr10:121347744:121347745:-_ENSG00000151923_ENST00000436547|hu_mus|FALSE|FALSE (ssRNA)
RNA: GGGAGUUCUACAGUCCGACGAUCCGAUCUGACUGAAUAACUGAAGAAUAAGGACUUCUGUCACAUCUCUGGAGAGGUUACCUACGUAUAGAGUCCGGGGCUGUCCGUCGUCUUCCAUCAUGGUGGGUGCGACGGAGUGAUCCCCAACAGAGGAUUGAGCAUCA
B10: 89385701_89385821_685_3pUTR_ENSMUSG00000031652_ENSMUST00000034074|mouse|control|control (ssRNA)
RNA: GGGAGUUCUACAGUCCGACGAUCUCUGCGUGGGCUUCAACAAACUGUCUGAAUUCCCGUUUGAUUUCCGACUCUCUCUGAUUACUGGGGAGGUUCUCGUUGCUCUCAAAGAGCUUCACAAACUGCUGAAUGUGACUCCUGGCCCAACAGAGGAUUGAGCAUCA
B11: chr12:16048344:16048345:+_ENSG00000023734_ENST00000419869|hu_hu|hu_hu_hu_mus_True|8_8 (ssRNA)
RNA: GGGAGUUCUACAGUCCGACGAUCAGAUCGUCCAUAAGUAAUAACCAAAAUCUCUCCUUCAGGAAUAUACUCCAUGCUGCUAACAGACAUAUUAAAAUUCAGAGAUUUCACUUCUGUCAUUGUGGCAUGAUCCCAAAGCCGAACCAACAGAGGAUUGAGCAUCA
B12: chr1:130171486:130171487:+_ENSMUSG00000026353_ENSMUST00000027592|perfect_dup|motif|central (ssRNA)
RNA: GGGAGUUCUACAGUCCGACGAUCUGUGGAUGUGGCUCUUGCUGAAGUCUGUGCAGGAGGAGGAUUGCUAAAUAAAAAAUUGCGGAUUAAUCUCCAUAUGGCCAGGAAUGGAUAAAGCACCGUCCCCAGUAAUGUCCAAAUGUCCAACAGAGGAUUGAGCAUCA
B13: chr19:16212804:16212805:+_ENSG00000167460_ENST00000300933|hu_mus|hu_hu_hu_mus_False|8_88 (ssRNA)
RNA: GGGAGUUCUACAGUCCGACGAUCAACAAUUCUGGAGUGAAGGAAAGCAUCAAGGAUGAACAGCAUUAAAGCUCAGUCAGAAGGCACAUGGGCAACAAUGAUCACCCCAGCAUUCUCGCUUGGAAUGUGCUUGAGAAAUCUGUUCAACAGAGGAUUGAGCAUCA
B14: chr1:130171486:130171487:+_ENSMUSG00000026353_ENSMUST00000027592|perfect_dup|FALSE|FALSE (ssRNA)
RNA: B12 RNA with G83U, G84A
B15: chr1:130171486:130171487:+_ENSMUSG00000026353_ENSMUST00000027592|perfect_dup|FALSE|FALSE (ssRNA)
RNA: GGGAGUUCUACAGUCCGACGAUCUGACGAUGUUACUCUCACUGAAGUCUGUGUGGGAGGCGGAUUACUAAACAAGAAAUUGCUAAUUAAUCUCCAGAUGGCAAGGAAUGGAUAAAGCACUGUUCCCAACAAGGUCCAAAUGUCCAACAGAGGAUUGAGCAUCA
B16: chr1:130171486:130171487:+_ENSMUSG00000026353_ENSMUST00000027592|perfect_dup|motif|central (ssRNA)
RNA: B15 RNA with U83G, A84G
B17: chrX:102931482:102931483:-_ENSG00000123562_ENST00000441076|hu_hu|FALSE|FALSE (ssRNA)
RNA: GGGAGUUCUACAGUCCGACGAUCAAUUGCAUCUACAUUUUUCUUGGCAGGGAGUUGAAACAGCUGCUUCUGCCUGGUAACUAAGUCCCAGUCCUCAACAAGCCAUGGUUUUAAUUCUUCAGGAAUCUUCACUUUAACCUCCAUCAACAGAGGAUUGAGCAUCA
B18: chr4:131761308:131761309:-_ENSMUSG00000040025_ENSMUST00000102570|mus_mus|motif|central (ssRNA)
RNA: GGGAGUUCUACAGUCCGACGAUCGCUGACUGUCCAUCAAUCAUGGCUCCACCUAAGGAGCUGGGUGCAUAAGCGUAAUUGCGGCGGUAUCCAGAGCUUUGAGUAGACUGUCCCUGAGAACUGUUAUUUCCCCAUGCUGAGAAGCAACAGAGGAUUGAGCAUCA
B19: chr17:15081082:15081083:+_ENSMUSG00000050088_ENSMUST00000052691|mus_mus|motif|central (ssRNA)
RNA: GGGAGUUCUACAGUCCGACGAUCUGCUCCAGCAUAUUCAAGGGAUCAGAAGAGAAUUUCAAGCACCAGUUUCAAAAUGCGGAUCAAUAUCGUCCAGAGAACUGAUUCCUCCUCUUGGGCUGCCUCUUCUGGAGCGUAAGCCUGCAACAGAGGAUUGAGCAUCA
B20: chr14:14948730:14948731:-_ENSMUSG00000021737_ENSMUST00000022256|mus_mus|FALSE|FALSE (ssRNA)
RNA: GGGAGUUCUACAGUCCGACGAUCAAAAACUGAAUAACGGCAUUCAUAGAGAGAAAACAGAUACUGCCGAACUGCUGGAAGACUGUGCAACACUUCAAGGAUCUCUGCCCCUUUAAUGACCUUUUCCCUGAGGUCCGGCCUUUCCAACAGAGGAUUGAGCAUCA
B21: chr15:76909541:76909542:-_ENSMUSG00000033565_ENSMUST00000166610|perfect_dup|FALSE|FALSE (ssRNA)
RNA: GGGAGUUCUACAGUCCGACGAUCCAACAUGAUCAAUAAUUUAUACACAUGGAGAGUAAUACAAAAAAUAAUGAAUAAAAGCUAAAGAUCUAACUACUCAACCUUCACAAUUCCAGCUACUUGAUAAUAGGAGUAACCCAAUGACAACAGAGGAUUGAGCAUCA
B22: chr15:76909541:76909542:-_ENSMUSG00000033565_ENSMUST00000166610|perfect_dup|motif|central (ssRNA)
RNA: B21 RNA with U82G, A83G
B23: chr2:47387792:47387793:-_ENSG00000143933_ENST00000272298|hu_hu|hu_hu_hu_mus_True|28_38 (ssRNA)
RNA: GGGAGUUCUACAGUCCGACGAUCUAAGGACAAUGACAGUAAGAUAAGGGAAGAAAACAUGGAGGAAUGAAGUCCUAAUUACUAUACAUGCAUAUUUUUUUGACAGUAGGGAGAAACACCUUUUACAGAUAAGUUACAAACAAACAACAGAGGAUUGAGCAUCA
B24: chr18:2804189:2804190:+_ENSG00000101596_ENST00000320876|hu_hu|FALSE|FALSE (ssRNA)
RNA: GGGAGUUCUACAGUCCGACGAUCCAAUGCCUUGGAUUUAAAACAUGACUCCUUCUUGAUACAAUGAAUUAUAAAAGCAAACUAGUUCCACAUAUUAAUUAUACGUUCAAGUCUAGUUCCUAAAAAGUCAUUUCUCUUUAACCUCAACAGAGGAUUGAGCAUCA

What follows are binders tested against T1, UNK ZnF1-3 (assay: nsRBNS (natural sequence RNA bind-n-seq); RBNS binding buffer (assumed for nsRBNS): 25 mM Tris pH 7.5, 150 mM KCl, 3 mM MgCl2, 0.01% Triton X-100, 500 ug/ml BSA, 20 U/ml SUPERase-In, 4 C; UNK is unkempt and MSI1 is Musashi-1; names of the RNAs are library labels; protein concentration not given here; high values mean tight binding).
Binder B1 has a binding signal of 3.88 enrichment R. B2 gave a binding signal of 5.59 enrichment R. Work on B3 yielded a binding signal of 3.98 enrichment R. In the case of B4, the binding signal is reported as 3.42 enrichment R. With B5 the binding signal was 1.17 enrichment R. B6 showed a binding signal of 1.38 enrichment R. With B7 the binding signal was 0.953 enrichment R. Binder B8 has a binding signal of 0.822 enrichment R. B9 gave a binding signal of 0.644 enrichment R. B10 gave a binding signal of 0.876 enrichment R. Binder B11 has a binding signal of 1.38 enrichment R. Binder B12 has a binding signal of 3.3 enrichment R. B13 showed a binding signal of 1.57 enrichment R. In the case of B14, the binding signal is reported as 4.56 enrichment R. For B15, the binding signal was 4.56 enrichment R. In the case of B16, the binding signal is reported as 3.3 enrichment R. Work on B17 yielded a binding signal of 1.04 enrichment R. B18 showed a binding signal of 1.17 enrichment R. For B19, the binding signal was 1.62 enrichment R. B20 was tested, and the binding signal was 1.41 enrichment R. Binder B21 has a binding signal of 6.42 enrichment R. For B22, the binding signal was 8.91 enrichment R. Binder B23 has a binding signal of 1.79 enrichment R. For B24, the binding signal was 1.05 enrichment R.
